Screening data deposited in PubChem by National Center for Advancing Translational Sciences (NCATS).
An excerpt weighted towards active compounds, which were near 9.5% of everything screened.
Tau fluor cs: counter-screen for tau fibril formation inhibitors | tau K18 P301L Alexa594 fluorescence, heparin fibrillization | AID 1463 | actives 0.93% (n = 280,000) | Potency, µM (series often up to 57.7 µM), for inactives: at the top dose activity change, negative = decrease; further: nearly all actives have a fitted effect of over 55% in size
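Human K18 P301L tau (15 uM unlabeled plus 0.24 uM Alexa 594-labeled, final) in 100 mM sodium acetate pH 7 was mixed with compound and 20 uM heparin and incubated 6 hr at 37 C.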
Tau fibril ThT: inhibitors of human tau fibril formation, thioflavin T binding. Potency, µM (titrated, usually from 57.4 µM), for the others: at the top dose activity, negative = inhibition, usual class: inhibitors. AID 1460. actives 2.1% (n = 270,000). P10636. recombinant tau K18 P301L (four-repeat tau fragment), heparin-induced fibrillization, ThT fluorescence; further: nearly all actives have a fitted effect of over 55% in size
Target sequence (P10636 561-689 P618L limits assumed): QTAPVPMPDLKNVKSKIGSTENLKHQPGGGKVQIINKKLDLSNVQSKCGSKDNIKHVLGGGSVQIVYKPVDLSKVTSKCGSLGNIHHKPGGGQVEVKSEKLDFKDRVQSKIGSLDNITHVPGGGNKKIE
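Recombinant human tau K18 fragment […] carrying P301L, 15 uM unlabeled plus 0.24 uM Alexa 594-labeled, was fibrillized with 20 uM heparin in 100 mM sodium acetate pH 7 for 6 hr at 37 C; 30 uM ThT fluorescence read after 1 hr.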
NPSR antagonist: antagonists of human neuropeptide S receptor cAMP signaling; Potency, µM (top dose mostly 38.3 µM), without a hit: top-dose activity change, negative = inhibition, most hits filed as inhibitors; Q6W5P4; CHO-NPSR cells, cAMP TR-FRET, antagonist mode; actives 1% (n = 220,000); further: nearly all actives have a fitted effect of over 50% in size
Tau FP inhib: inhibitors of human tau fibril formation | K18 P301L tau heparin fibrillization, Alexa594 FP, 6 h | Potency, µM (top dose mostly 57.7 µM), inactives show top-dose activity, negative = inhibition, actives largely listed as inhibitors | actives 0.39% (n = 280,000) | AID 1468; further: nearly all actives have a fitted effect of over 55% in size
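Human K18 P301L fragment (15 uM unlabeled plus 0.24 uM Alexa 594-labeled) in 100 mM sodium acetate pH 7 with compound, aggregation induced by 20 uM heparin for 6 hr at 37 C. ThT (30 uM) added for 1 hr, then Alexa 594 FP read.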
ALDH1A1 inh: inhibitors of human aldehyde dehydrogenase 1A1; P00352; AID 1030; Purified ALDH1A1, NADH fluorescence, propionaldehyde substrate; actives 7.3% (n = 220,000); Potency, µM (doses to about 75.3 µM), for inactives: at the highest dose activity, negative = inhibition, actives largely listed as inhibitors; active means well fitted inhibition curve with a large enough effect, not every such curve was filed as active; inconclusive means small, poorly fitted or top-dose-only effect, or another doubt; inactive means no such curve, though single readings can be large or run the other way;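 further: plate controls were no enzyme wells and a reference inhibitor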
Target sequence (P00352 whole entry, looked up): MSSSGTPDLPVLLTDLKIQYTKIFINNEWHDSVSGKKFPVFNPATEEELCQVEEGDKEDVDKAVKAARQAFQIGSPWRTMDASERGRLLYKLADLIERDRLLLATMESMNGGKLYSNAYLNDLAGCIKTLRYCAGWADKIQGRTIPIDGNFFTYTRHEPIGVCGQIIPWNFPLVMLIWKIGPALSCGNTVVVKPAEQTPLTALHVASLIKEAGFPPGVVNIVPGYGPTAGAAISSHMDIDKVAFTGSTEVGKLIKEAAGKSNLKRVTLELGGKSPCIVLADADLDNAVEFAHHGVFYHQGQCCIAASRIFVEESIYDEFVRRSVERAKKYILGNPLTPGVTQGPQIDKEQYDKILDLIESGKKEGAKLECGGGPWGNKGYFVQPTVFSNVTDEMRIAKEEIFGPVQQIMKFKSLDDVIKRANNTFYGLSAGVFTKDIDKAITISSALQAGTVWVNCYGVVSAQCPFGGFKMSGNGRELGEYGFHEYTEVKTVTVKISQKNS
HPGD inh: blocks human HPGD enzyme activity. Potency, µM, for inactives: at the top dose activity change, negative = inhibition, hits mostly inhibitors. AID 894. actives 4.3% (n = 150,000). P15428. purified HPGD, NADH fluorescence kinetic, PGE2 substrate; active means well fitted inhibition curve with a large enough effect, not every such curve was filed as active; inconclusive means small, poorly fitted or top-dose-only effect, or another doubt; inactive means no such curve, though single readings can be large or run the other way
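20 nM HPGD preincubated 15 min at room temperature with compound in 50 mM Tris-HCl pH 8, 0.01% Tween 20. Started with 1 mM NAD+ and 30 uM prostaglandin E2; NADH fluorescence (360/450 nm) read 5 times over 30-s intervals, last minus first.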
An asterisk follows results filed as active; ? = inconclusive; nt = no result shown; ! = not active in a repeat; [ ] = another dose, or the depositor's remark. Unless noted, the call rests on the fitted dose curve; in most records, active means well fitted curve in the direction sought with a large enough effect; inconclusive means small, poorly fitted or top-dose-only effect, or another doubt; inactive means no such curve, though single readings can be large; an effect the other way counts as inactive or inconclusive. Unless noted, on the % scale 0 is the no-effect control and ±100 the full control effect; potency means the concentration at half of the fitted maximal effect.

SMILES	Tau fluor cs	Tau fibril ThT	NPSR antagonist	Tau FP inhib	ALDH1A1 inh	HPGD inh
CN(C)c1ccc(CNc2ccc3c(c2)ncn3C)cc1	16µM*[quencher]	?	-13%[46.1 µM]	0%	?	-27%
C=CCCC(=O)Nc1nc(C)c(-c2csc(Nc3ccccc3OC)n2)s1	13µM*[quencher]	7.1µM*	-28%[46.1 µM]	?	-10%	-19%
CC(C)C(=O)Nc1ccc(NC(=O)c2ccco2)cn1	1%	-7%	3%[46.1 µM]	5%	28µM*	nt
COc1ccc(N=CC2=C(O)CC(C)(C)CC2=O)cc1	1%	-12%	-2%[46.1 µM]	-4%	7.9µM*	-5%
CS(=O)(=O)N1CCN(c2ccc(NC(=S)NC(=O)c3cccs3)cc2)CC1	-13%	?	-22%	2%	?	nt
COc1ccc(CC(=O)Nc2ccc(S(=O)(=O)NCC3CCCO3)cc2)cc1 (stereo unspecified)	-5%	-13%	-4%[46.1 µM]	-1%	10µM*	22µM*
CCOC(=O)C1=C(C)NC(=S)NC1c1cc(C)sc1C (stereo unspecified)	-4%	-7%	-10%	-2%	40µM*	nt
CC(=O)OCCCNc1cc(Sc2ccc(C)cc2)c2nonc2c1[N+](=O)[O-]	?	?	-13%[46.1 µM]	-8%	-13%	-22%
O=S(=O)(c1ccccc1F)N1CCN(C(=S)NCc2ccccc2)CC1	-11%	5%	-11%	-8%	16µM*	nt
O=C(COC(=O)/C=C/c1ccc(Br)o1)Nc1ccccc1F	-7%	-9%	-14%	0%	14µM*	nt
Fc1ccc(NC(=S)Nc2ccccc2Cl)cc1	-8%	-13%	10%	3%	-2%	nt
CCOC(=O)CC1C(=O)NCCN1c1nc2ccc(C)cn2c(=O)c1/C=C1\SC(=S)N(C(C)CC)C1=O (stereo unspecified)	-2%	3%	?	7%	1.4µM*	nt
CCOc1ccc(-c2[nH]ncc2Oc2ccccc2OCC)c(O)c1	14µM*[quencher]	?	?	-15%	?	-19%
CN1CCc2c(n(CC(O)CN(CCO)CCO)c3ccccc23)C1=O (stereo unspecified)	-9%	10%	20%	-4%	0%	nt
CC(C)(Oc1ccc(Cl)cc1)C(=O)OCn1nnc2ccccc2c1=O	-10%	-5%	-12%[46.1 µM]	-5%	5µM*	?
CCOc1ccc(OCC(=O)Nc2c(C(=O)Nc3ccc(C)cc3)oc3ccccc23)cc1	-9%	4%	nt	-20%	nt	nt
COC(=O)c1ccc(C2C(C#N)=C(N)Oc3cc(C)n(C)c(=O)c32)cc1 (stereo unspecified)	-4%	-1%	-10%[46.1 µM]	6%	25µM*	-12%
O=C(NCc1ccccn1)c1cccc(NS(=O)(=O)c2ccccc2F)c1	-7%	-7%	9%	-4%	1.3µM*	-4%
CCCc1nc2ccccc2n1CCc1ccccc1	-14%	?	-8%	5%	-1%	-11%
O=C(N/N=C1/C(=O)c2cccc3cccc1c23)c1ccc(Cl)cc1	-19%	4.5µM*	?	9%	?	28µM*
O=C(COc1ccccc1)NCc1ccccc1	-9%	-6%	-8%[46.1 µM]	-11%	-12%	28µM*
CCCCCN1C(=O)Cn2c(nc3ccccc3c2=O)C1C (stereo unspecified)	-4%	-1%	3%	1%	6%	nt
CC1(C)CC(=O)C(C2C3=C(CC(C)(C)CC3=O)OC3=C2C(=O)CC(C)(C)C3)=C(O)C1	-4%	-4%	5%	2%	nt	nt
Oc1c(Cl)cc(Cl)cc1C=Nc1ccccc1N1CCCC1	?	22µM*	4%	-13%	12%	-3%
CC1(C)CC(=O)C(C=NCc2ccc3c(c2)OCO3)=C(O)C1	4%	-2%	-8%[46.1 µM]	-1%	-7%	-20%
SMILES	Tau fluor cs	Tau fibril ThT	NPSR antagonist	Tau FP inhib	ALDH1A1 inh	HPGD inh
Cc1nn(C)c(C)c1S(=O)(=O)N(CC(=O)NCCc1ccccc1)c1ccc(C(C)C)cc1	6%	10%	nt	-11%	nt	nt
O=C(NCc1ccc(Cl)cc1)C1CCN(S(=O)(=O)c2ccc3c(c2)CCCN3C(=O)C2CCC2)CC1	-21%	-11%	nt	4%	nt	nt
O=S(=O)(NCCNC/C=C/c1ccc(Br)cc1)c1cccc2cnccc12	-24%	-5%	15%[46.1 µM]	?	22µM*!	-25%
Cc1sc2ncnc(OCC(=O)Nc3ccc4c(c3)OCCO4)c2c1C	-24%	-16%	-2%[46.1 µM]	-1%	20µM*	-22%
CC(C)(C)OC(=O)C1=NOC2(C=CC(=O)C=C2)C1	-11%	13µM*	nt	?	12%	-8%
COc1cccc(C2C3=C(N=C4SCC(=O)N42)c2ccccc2CC3)c1OC (stereo unspecified)	-19%	?	?	-3%	?	-18%
COc1ccc2[nH]c3c(=S)nc[nH]c3c2c1	-12%	?	29%	-5%	?	nt
CCOc1ccc(C2NC(=O)c3c(COC)cc(C)nc3N2Cc2ccccc2)cc1OC (stereo unspecified)	-13%	-14%	nt	-2%	nt	nt
CN1CCN(C(=O)c2ccc(COc3ccc(C(C)(C)C)cc3)o2)CC1	-6%	-12%	0%[46.1 µM]	0%	2%	-9%
CC(=O)N[C@@H](Cc1c[nH]c2ccccc12)C(=O)OCC(=O)NCc1ccc2c(c1)OCO2	3%	6%	4%	-1%	5µM*	nt
Cn1c(=O)n(C)c2cc(NS(=O)(=O)c3ccc(F)cc3)c(NCc3ccccc3)cc21	?	?	nt	-13%	nt	nt
C[C@]1(C(=O)NCC2CC2)C=C[C@@H](Cc2ccccc2)N1C(=O)c1ccccc1	-8%	-4%	nt	-4%	-2%	-12%
COc1cc(/C=C/C(=O)c2ccc(Cl)s2)cc(OC)c1O	?	14µM*	10µM*	5%	?	-28%
O=C(O)c1ccc(N/N=C/c2cccc(F)c2)cc1	3%	4%	-13%	4%	20µM*	?
CCOC(=O)C1=C(C)NC(=S)NC1c1ccsc1 (stereo unspecified)	4%	1%	16%	-7%	7.1µM*	nt
CCOC(=O)CC1=NN(c2ccccc2)C(=O)/C1=C\c1ccc(OC)cc1OC	-12%	-19%	-1%	1%	?	28µM*
CCOC(=O)C1(CCCc2ccccc2)CCN(C(=O)c2ccoc2)CC1	1%	-9%	30%	3%	4µM*	nt
COc1ccccc1-n1cnnc1SCC(=O)Nc1cc(C)on1	0%	-9%	11%	5%	5µM*	nt
O=C(Nc1ccc(S(=O)(=O)N(Cc2ccccc2)c2ccccc2)cc1)c1ccccc1F	-26%	12%	nt	?	nt	nt
COc1cc2c(cc1OC)C(C(=O)c1ccc(OC)c(OC)c1O)=NCC2	-10%	-3%	nt	-9%	-7%	?
CN(C)S(=O)(=O)c1ccc(C(=O)NCCS(=O)(=O)N2CCN(c3ccccc3)CC2)cc1	5%	3%	nt	-2%	nt	nt
